# Assay results from PubChem BioAssay (NCI).
# This is part of a sample that, as a whole, favours compounds with a hit. Of some 79,000 tested, about 15% had one in any assay. Values without a mark were called inactive. Activity calls are given as the source filed them. Rule as the data show it: active = growth inhibition above about 70%; inactive = the rest. Where a SMILES comes first, the peptide text is derived from it. The star is where a group is joined. Cbz = O=C(OCc1ccccc1)*
# Experiments:
# [1] = NCI Yeast Anticancer Drug Screen. Data for the rad50 strain (AID 155);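 also: 0% = growth of vehicle-only cultures of the same strain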; settings: S. cerevisiae rad50 strain growth inhibition; at 50.0 µM; active compounds read high
# In short: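 Growth of the mutant yeast was measured after compound exposure and referenced to vehicle-treated cultures.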
# [2] = NCI Yeast Anticancer Drug Screen. Data for the mec2-1 strain (AID 157); settings: S. cerevisiae mec2-1 strain, at 50.0 µM, active compounds read high
# In short: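 Strain: mec2-1 (DNA repair/cell cycle alteration). Compound exposure, then growth measured; inhibition expressed relative to vehicle.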
# [3] = NCI Yeast Anticancer Drug Screen. Data for the sgs1 mgt1 strain (AID 161);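 also: 0% = growth of cultures given vehicle only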; settings: S. cerevisiae sgs1 mgt1 strain, at 50.0 µM, active compounds read high
# In short: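 Inhibition of yeast growth, normalised to vehicle-treated controls, is reported for a strain bearing genetic alterations in DNA damage repair.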
# [4] = NCI Yeast Anticancer Drug Screen. Data for the cln2 rad14 strain (AID 165);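 also: 0% = growth equal to vehicle treated cultures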; settings: S. cerevisiae cln2 rad14 strain, at 50.0 µM, active compounds read high
# In short: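 Compounds are applied to the cln2 rad14 yeast strain, and growth is then compared with that of vehicle-treated cultures to give inhibition.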
# [5] = NCI Yeast Anticancer Drug Screen. Data for the bub3 strain (AID 167); settings: S. cerevisiae bub3 mutant strain, at 50.0 µM, active compounds read high
# In short: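 Whole-cell yeast assay. The mutant strain was incubated with compounds, and growth inhibition was determined by comparison with vehicle-treated cells.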
# [6] = NCI Yeast Anticancer Drug Screen. Data for the mlh1 rad18 strain (AID 175); settings: S. cerevisiae mlh1 rad18 strain growth inhibition; at 50.0 µM; active compounds read high
# In short: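 Read-out is yeast growth inhibition, calculated against vehicle-only controls. The compound was applied to a strain engineered with DNA damage repair alterations.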
Compound,growth inhibition [1],growth inhibition [2],growth inhibition [3],growth inhibition [4],growth inhibition [5],growth inhibition [6]
CS(=O)(=O)CC1=Nc2nnc(CCCCCCCc3nnc4n3C(=O)C(CS(C)(=O)=O)=N4)n2C1=O,-17%,5.1%,5.55%,-12.1%,-5.15%,-7.95%
CCOC(=O)c1[nH]c(C)cc1C,2.95%,-15.9%,-7.55%,-18.2%,-22.4%,-0.9%
NC(=S)N/N=c1\cc(C(=O)Nc2ccc([N+](=O)[O-])cc2[N+](=O)[O-])oc2ccccc12,19.1%,26.3%,16.1%,-6%,22.9%,28%
Cc1cccc(C(O)(c2cccc(C)c2)C2(O)CCCCC2)c1,-9.45%,-0.45%,-0.9%,21.2%,1%,6.9%
COc1ccc2c(c1)CCCN2C(N)=Nc1ccc([N+](=O)[O-])cc1,-4.2%,-4.4%,-1.45%,-55.8%,-1.95%,-7.7%
Cc1cccc(C)c1N=O,-6.25%,-15.2%,-7.45%,22.8%,1.15%,-16.1%
C/C(N=NC(=S)N1CCC(C)CC1)=C1\C=CC=CN1O,97.3% (active),91.5% (active),95.9% (active),87.2% (active),48%,98.3% (active)
Nc1nc(Cl)nc(Cl)c1N,-21.9%,7.1%,-17.3%,-23.4%,-8.95%,-2.95%
N#CC1(NC2CCCCC2)CCN(Cc2ccccc2)CC1,-5.5%,-11.9%,-6.1%,4.1%,-7.5%,-1.75%
CCCNC(=O)CCC(=O)NS(=O)(=O)c1ccc(Cl)cc1,-14.4%,-3.05%,16.5%,-16.4%,16.1%,7.15%
CC(=O)OCC(C)(C(N)=O)c1ccccc1 (centres undefined),-36.9%,-9.15%,-5.5%,-32%,-5.9%,1.85%
O=C(NNc1ccccc1OCc1ccccc1)C(F)(F)F,-0.25%,-20.3%,0.35%,39.8%,27%,11.2%
Nc1nc(Cl)cc(NCCCNc2cc(Cl)nc(N)n2)n1,-1.55%,6.55%,13.3%,1.15%,3.65%,4.35%
CC(C)CC(NC(=O)C(CS)NC(=O)CN1C(=O)CCC1=O)C(N)=O (centres undefined),15.1%,-2.5%,4.65%,-17.1%,13.3%,19.8%
NCCCCN(CCCN)Cc1ccccc1,-4.8%,-1.25%,-17.1%,11.6%,-4%,-58.9%
O=C1NC(=O)N2CC(CI)OC2C1c1ccccc1 (centres undefined),0.25%,12.8%,10.2%,6.55%,-6.6%,11.4%
O=CN(Cc1ccccc1)Cc1ccccc1,5.15%,8.2%,3.65%,0.95%,-3.8%,-12.6%
COC(=O)C(CO)NC(=O)C(CO)NC(=O)OCc1ccccc1 (stereo not drawn) (Cbz-Ser-Ser-OMe; configuration not given here),-9.8%,3.7%,-0.25%,7.4%,-10%,-16.4%
Cc1cn(C2OC(CO)C(O)C(O)C2O)c(=O)[nH]c1=O (centres undefined),-1.4%,5.65%,-5.45%,-3.2%,15.2%,0.9%
O=c1c[n+]([O-])c2ccccc2n1O,10.8%,-3.75%,3.75%,-27.1%,-5.7%,11.8%

Compound,growth inhibition [1],growth inhibition [2],growth inhibition [3],growth inhibition [4],growth inhibition [5],growth inhibition [6]
Cc1ccc(NC(=O)CC(=O)CC(C)C)cc1C,-22.2%,-24.8%,-17.4%,0.75%,-37%,-10.8%
C/C(=N/NS(=O)(=O)c1ccc(C)cc1)C(=NO)/C(C)=N\NS(=O)(=O)c1ccc(C)cc1,55.6%,70.2% (active),45.4%,86.2% (active),49.9%,60.5%
CCCC(/C(C)=N/NC(N)=O)C1CCCCC1 (centres undefined),14.2%,7.45%,-2.6%,1%,-5.1%,2%
O=C1NC(=S)N/C1=C\c1cccs1,-20.6%,-7.25%,15.4%,-19.9%,-7.35%,-44.6%
O=C1CC(=O)N2C=CC=CC2N1 (centres undefined),-14.8%,-21.6%,-23.1%,-4.7%,-16.7%,-13.5%
CS(=O)(=O)CCCCCCCCCCC(=O)O,-5.4%,13.6%,3.4%,3.95%,10.4%,15.4%
CN(CCCO)CCCO,5.9%,-2.4%,0.7%,3.35%,1.85%,-0.85%
N#CCCCOc1ccccc1,-14.2%,-13.6%,16.4%,-6.7%,-2.05%,5.4%
O=C1NC(=O)/C(=C\c2cccc(Br)c2)N1,-7.95%,4.15%,-12.1%,6.8%,24.5%,8.85%
Cc1ccccc1S(=O)(=O)OC1NS(=O)(=O)c2ccccc21 (centres undefined),15.8%,-1%,-36.9%,-15.6%,-23.3%,2.9%
Cc1cccc(C)c1NC=O,4.7%,-2.35%,-3.3%,1.45%,-9.8%,8.9%
[N-]=[N+]=NC1OC(=O)C(Cl)=C1N=P(c1ccccc1)(c1ccccc1)c1ccccc1 (centres undefined),4.3%,11.3%,24.4%,9.6%,12.1%,23%
CCOP(=O)(Cc1c(C)cc(Br)c2ccccc12)OCC,-2.85%,-13.8%,-0.95%,-32.2%,5.45%,-9.35%
N#Cc1c(-c2ccccc2)cn2c1[nH]c(=O)c1ccccc12,4%,-6.65%,11.2%,5.45%,-17.9%,1.05%
CN(C)Cn1c2ccccc2c2ccccc21,-2.05%,-1.1%,3.9%,0.1%,-0.8%,-12.4%
CCOC(=O)Oc1ccc(C(=O)Oc2cc(Cl)c(Cl)cc2Cl)cc1OC,3.9%,4.7%,3.25%,18%,-13.9%,7%
COc1ccc(CNC(=O)C2C(=O)C(=O)N(Cc3ccc(OC)c(OC)c3)C2=O)cc1OC (centres undefined),20.8%,-5.45%,-0.9%,17.1%,-1.25%,14.7%
CCOC(=O)CCCNc1cc(OC)cc2cccnc12,-7.4%,-23.9%,-2.6%,-48.8%,19.8%,-8.7%
CCCCCCCCc1ccccc1,34.6%,30.9%,35.6%,13.5%,9.75%,21.8%
